This is part of a sample that, as a whole, favours compounds with a hit. Of some 79,000 tested, about 15% had one in any assay. The source made the active and inactive calls. Rule as the data show it: active = growth inhibition above about 70%; inactive = the rest.
Test: NCI Yeast Anticancer Drug Screen. Data for the sgs1 strain (AID 173);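 also: 0% = growth of vehicle-only control cultures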
Settings: S. cerevisiae sgs1 mutant, hits give high values
Experimental: Growth inhibition of yeast strains with defined genetic alterations is measured as a screen for potential anti-cancer activity. Selected strains with alterations in DNA damage repair or cell cycle control were exposed to compounds and growth inhibition was measured relative to vehicle treated controls. The strain used in this assay is sgs1

Measured: growth inhibition

COc1ccc(C(C)c2cc3c(cc2OCC(C)=O)OCO3)cc1 (stereo not given)
active: at 100.0 µM 77%
inactive: at 1.2 µM -3% | at 3.7 µM -2% | at 11.0 µM -1% | at 33.0 µM -4%

CCOC(=O)/C(=C/c1cccc(Cl)c1)N(CC)CC
active: at 100.0 µM 96%
inactive: at 1.2 µM 26% | at 3.7 µM 30% | at 11.0 µM 41% | at 33.0 µM 62%

O=C1C2=C(c3ccccc31)C(c1ccccc1)N1C(=O)CSC1=N2 (stereo not given)
active: at 100.0 µM 77%
inactive: at 1.2 µM -8% | at 3.7 µM -14% | at 11.0 µM 13% | at 33.0 µM 41%

Nc1cc2ccccc2cc1N
inactive: at 1.2 µM 13% | at 3.7 µM 20% | at 11.0 µM 16% | at 33.0 µM 33% | at 100.0 µM 63%

CCCCN(CCCC)c1ccc(N=Nc2ccc(S(=O)(=O)O)cc2)cc1
inactive: at 1.2 µM 30% | at 3.7 µM 53%
active: at 11.0 µM 90% | at 33.0 µM 94% | at 100.0 µM 94%

COc1ccc2nc(CCc3ccccc3)ccc2c1
active: at 100.0 µM 96%
inactive: at 1.2 µM -24% | at 3.7 µM -17% | at 11.0 µM -3% | at 33.0 µM 21%

O=C1Nc2ccc(Br)cc2C1=Nc1cccnc1
inactive: at 1.2 µM -32% | at 3.7 µM -41% | at 11.0 µM -21% | at 33.0 µM -29% | at 100.0 µM -18%

O=C(O)c1ccc2cc(Cl)c3ccccc3c2c1
inactive: at 1.2 µM 0% | at 3.7 µM 8% | at 11.0 µM 29% | at 33.0 µM 53% | at 100.0 µM 68%

Reference: PubChem BioAssay (NCI)
